Compound in the test: Cc1cc(ccc1-c1ccccc1)C(=O)N1CCCN(CC1)C(=O)CCl [compound 10]
Briefly: probe-labelled cysteine peptide fold change vs DMSO (competition) (log2 fold change); higher = less target engagement (more negative = stronger competition). Particulars: THP-1, incubation time: 4 h.

Targets with the largest changes are over-represented here; the source holds about 21,000 in all.
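Further: competitive profiling in live THP-1 cells: cysteine peptides tagged with an iodoacetamide desthiobiotin (IA-DTB) probe, intensity after compound treatment relative to DMSO-treated cells.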

Sequence of UniProt Q8WY54 (Q8WY54 whole entry): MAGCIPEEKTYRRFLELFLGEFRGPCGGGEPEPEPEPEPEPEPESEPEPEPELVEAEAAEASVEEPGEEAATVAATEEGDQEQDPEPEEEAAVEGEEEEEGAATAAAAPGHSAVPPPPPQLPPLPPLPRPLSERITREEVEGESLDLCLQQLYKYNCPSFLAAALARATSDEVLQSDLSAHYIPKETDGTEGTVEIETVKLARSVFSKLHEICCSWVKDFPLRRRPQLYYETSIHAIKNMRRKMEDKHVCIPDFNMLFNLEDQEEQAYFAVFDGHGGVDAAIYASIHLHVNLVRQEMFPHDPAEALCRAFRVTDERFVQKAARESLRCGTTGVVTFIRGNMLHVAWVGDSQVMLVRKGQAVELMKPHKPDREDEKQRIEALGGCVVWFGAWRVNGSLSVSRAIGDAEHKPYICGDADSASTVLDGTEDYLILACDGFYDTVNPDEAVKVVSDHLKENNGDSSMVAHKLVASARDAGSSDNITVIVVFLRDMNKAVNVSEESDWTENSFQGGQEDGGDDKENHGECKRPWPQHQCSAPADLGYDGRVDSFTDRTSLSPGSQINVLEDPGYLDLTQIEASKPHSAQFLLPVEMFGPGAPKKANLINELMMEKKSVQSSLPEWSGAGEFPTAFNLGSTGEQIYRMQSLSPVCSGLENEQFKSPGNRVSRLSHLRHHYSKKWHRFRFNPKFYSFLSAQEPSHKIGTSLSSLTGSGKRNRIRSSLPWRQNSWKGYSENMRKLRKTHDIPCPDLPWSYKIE
Sequence of UniProt P30101 (P30101 whole entry, looked up): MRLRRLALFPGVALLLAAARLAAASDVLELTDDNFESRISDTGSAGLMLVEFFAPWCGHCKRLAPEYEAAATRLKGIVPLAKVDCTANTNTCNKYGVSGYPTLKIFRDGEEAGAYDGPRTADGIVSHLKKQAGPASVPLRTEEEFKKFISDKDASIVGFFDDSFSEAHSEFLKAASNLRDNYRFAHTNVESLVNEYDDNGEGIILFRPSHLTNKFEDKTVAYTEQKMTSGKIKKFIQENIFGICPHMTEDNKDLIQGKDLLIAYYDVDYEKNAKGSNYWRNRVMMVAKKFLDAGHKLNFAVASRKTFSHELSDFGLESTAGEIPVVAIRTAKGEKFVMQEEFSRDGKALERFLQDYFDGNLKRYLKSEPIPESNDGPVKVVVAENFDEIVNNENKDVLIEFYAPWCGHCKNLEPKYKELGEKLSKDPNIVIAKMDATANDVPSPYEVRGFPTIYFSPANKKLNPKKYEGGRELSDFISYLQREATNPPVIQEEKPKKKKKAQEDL
Sequence of UniProt P48739 (P48739 whole entry): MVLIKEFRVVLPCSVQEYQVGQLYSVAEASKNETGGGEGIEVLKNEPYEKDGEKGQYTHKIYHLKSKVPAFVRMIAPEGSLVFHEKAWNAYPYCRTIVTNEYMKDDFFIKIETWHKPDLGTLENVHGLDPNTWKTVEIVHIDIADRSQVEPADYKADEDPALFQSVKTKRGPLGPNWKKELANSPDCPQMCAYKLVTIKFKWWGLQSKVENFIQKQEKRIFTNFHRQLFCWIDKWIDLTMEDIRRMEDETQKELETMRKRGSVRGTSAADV
Sequence of UniProt Q8WXW3 (Q8WXW3 whole entry, looked up): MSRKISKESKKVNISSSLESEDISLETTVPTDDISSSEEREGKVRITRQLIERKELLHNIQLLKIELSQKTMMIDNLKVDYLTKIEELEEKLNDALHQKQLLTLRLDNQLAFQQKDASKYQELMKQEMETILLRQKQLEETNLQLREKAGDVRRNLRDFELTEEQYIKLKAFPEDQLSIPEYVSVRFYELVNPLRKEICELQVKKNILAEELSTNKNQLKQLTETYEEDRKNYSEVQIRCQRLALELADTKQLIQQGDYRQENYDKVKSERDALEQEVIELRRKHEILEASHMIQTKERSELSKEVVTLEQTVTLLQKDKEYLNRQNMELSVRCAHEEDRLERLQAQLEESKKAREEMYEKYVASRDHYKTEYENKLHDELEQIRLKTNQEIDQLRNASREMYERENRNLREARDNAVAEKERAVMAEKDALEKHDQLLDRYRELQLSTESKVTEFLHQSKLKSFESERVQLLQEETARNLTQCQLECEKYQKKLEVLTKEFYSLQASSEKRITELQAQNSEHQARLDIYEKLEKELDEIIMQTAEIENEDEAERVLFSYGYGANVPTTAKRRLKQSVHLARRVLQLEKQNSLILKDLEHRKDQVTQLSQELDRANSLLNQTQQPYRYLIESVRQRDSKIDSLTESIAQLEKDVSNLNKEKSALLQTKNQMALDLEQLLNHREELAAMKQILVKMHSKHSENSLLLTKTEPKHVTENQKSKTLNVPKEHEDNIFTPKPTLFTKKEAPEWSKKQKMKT
Sequence of UniProt O00743 (O00743 whole entry, looked up): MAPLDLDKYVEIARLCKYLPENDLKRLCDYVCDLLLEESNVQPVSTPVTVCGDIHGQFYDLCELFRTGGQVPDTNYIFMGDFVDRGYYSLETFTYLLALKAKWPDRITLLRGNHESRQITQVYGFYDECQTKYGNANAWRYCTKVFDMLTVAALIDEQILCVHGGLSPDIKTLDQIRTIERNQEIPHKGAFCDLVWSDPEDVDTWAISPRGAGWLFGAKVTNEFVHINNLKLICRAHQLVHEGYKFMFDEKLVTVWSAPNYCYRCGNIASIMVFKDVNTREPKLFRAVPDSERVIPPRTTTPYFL
Sequence of UniProt Q99575 (Q99575 whole entry, looked up): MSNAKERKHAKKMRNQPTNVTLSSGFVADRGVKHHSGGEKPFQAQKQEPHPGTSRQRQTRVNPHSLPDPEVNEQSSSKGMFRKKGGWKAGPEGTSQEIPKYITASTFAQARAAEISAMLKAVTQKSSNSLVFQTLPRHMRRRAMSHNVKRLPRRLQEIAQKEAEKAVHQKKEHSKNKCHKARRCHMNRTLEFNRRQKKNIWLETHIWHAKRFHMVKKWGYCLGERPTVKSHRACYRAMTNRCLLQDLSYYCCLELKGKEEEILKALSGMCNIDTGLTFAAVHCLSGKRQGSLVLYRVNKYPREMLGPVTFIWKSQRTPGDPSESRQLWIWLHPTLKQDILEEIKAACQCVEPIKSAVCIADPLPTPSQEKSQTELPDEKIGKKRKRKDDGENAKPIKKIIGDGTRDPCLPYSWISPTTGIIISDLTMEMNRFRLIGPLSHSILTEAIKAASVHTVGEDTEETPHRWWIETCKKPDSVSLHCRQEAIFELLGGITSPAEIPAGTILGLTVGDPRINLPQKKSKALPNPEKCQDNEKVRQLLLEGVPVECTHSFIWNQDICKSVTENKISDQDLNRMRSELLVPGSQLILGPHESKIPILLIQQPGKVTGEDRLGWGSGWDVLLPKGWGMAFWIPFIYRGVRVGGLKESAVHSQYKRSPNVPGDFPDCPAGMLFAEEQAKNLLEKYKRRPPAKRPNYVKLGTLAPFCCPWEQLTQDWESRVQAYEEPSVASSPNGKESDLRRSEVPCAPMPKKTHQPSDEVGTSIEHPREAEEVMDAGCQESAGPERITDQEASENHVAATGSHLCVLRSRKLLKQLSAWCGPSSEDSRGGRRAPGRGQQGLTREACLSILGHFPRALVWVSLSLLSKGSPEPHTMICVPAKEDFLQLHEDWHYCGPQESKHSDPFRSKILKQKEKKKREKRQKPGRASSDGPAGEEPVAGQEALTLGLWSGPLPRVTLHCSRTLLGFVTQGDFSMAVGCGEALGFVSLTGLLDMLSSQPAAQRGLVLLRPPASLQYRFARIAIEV
Sequence of UniProt Q9NY27 (Q9NY27 whole entry, looked up): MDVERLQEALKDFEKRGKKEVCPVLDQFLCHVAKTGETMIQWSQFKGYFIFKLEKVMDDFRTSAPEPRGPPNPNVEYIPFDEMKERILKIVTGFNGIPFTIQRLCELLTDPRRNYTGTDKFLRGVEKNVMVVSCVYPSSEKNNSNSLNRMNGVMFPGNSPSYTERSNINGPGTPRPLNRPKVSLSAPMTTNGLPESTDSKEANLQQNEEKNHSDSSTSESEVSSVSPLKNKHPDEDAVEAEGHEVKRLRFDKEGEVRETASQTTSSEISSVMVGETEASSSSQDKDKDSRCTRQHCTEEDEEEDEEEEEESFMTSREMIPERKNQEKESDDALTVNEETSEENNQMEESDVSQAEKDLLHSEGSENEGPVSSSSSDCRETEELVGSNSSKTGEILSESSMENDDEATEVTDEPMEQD
Sequence of UniProt Q9UP65 (Q9UP65 whole entry): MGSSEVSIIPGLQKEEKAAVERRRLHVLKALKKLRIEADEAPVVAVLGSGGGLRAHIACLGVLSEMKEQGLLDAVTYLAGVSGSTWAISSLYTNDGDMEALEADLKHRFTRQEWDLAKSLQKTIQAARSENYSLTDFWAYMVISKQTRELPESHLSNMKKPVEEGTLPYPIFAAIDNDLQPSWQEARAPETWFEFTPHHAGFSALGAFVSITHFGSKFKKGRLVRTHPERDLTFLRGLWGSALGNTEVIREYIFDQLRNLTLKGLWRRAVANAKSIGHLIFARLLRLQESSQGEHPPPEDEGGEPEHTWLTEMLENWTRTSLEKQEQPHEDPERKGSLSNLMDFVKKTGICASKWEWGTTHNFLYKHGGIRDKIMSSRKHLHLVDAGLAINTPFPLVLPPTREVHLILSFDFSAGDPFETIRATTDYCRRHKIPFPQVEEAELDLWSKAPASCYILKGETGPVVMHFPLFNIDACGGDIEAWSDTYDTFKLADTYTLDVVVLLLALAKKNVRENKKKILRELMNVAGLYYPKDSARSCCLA
Sequence of UniProt P08567 (P08567 whole entry, looked up): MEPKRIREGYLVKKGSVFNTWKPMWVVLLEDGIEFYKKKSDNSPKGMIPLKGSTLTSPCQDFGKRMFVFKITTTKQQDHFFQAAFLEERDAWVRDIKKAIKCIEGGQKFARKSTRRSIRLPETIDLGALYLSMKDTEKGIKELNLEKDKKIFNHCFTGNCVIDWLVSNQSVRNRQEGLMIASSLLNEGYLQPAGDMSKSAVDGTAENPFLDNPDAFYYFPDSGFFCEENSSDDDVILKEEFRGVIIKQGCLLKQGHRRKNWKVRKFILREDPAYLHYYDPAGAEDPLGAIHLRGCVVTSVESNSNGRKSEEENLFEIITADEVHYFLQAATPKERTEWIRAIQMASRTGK

Consider “POLR2A_P24928_451_HMCDGDIVIFNR (UniProt P24928)”, for which the “probe-labelled cysteine peptide fold change” value is -0.0734 (10 µM) and -0.107 (50 µM).
In the same order, the values of “PPP5D1_E7EU14_47_YQECNK<|>PPP5C_P53041_139_YQECNK (UniProt P53041+E7EU14)” are 0.0409 and -0.0811.
Consider “PDIA4_P13667_91+94_DTVLLEFYAPWCGHCK (UniProt P13667)”, for which the “probe-labelled cysteine peptide fold change” value was -0.227 (10 µM) and -1.17 (50 µM).
In the same order, the values of “POLK_Q9UBT6_545_SIIGFLQAGNQALSATECTLEK (UniProt Q9UBT6)” are -0.695 and -0.377.
Regarding “PIK3C2A_O00443_541_HLYQIEKPCK (UniProt O00443)”, the “probe-labelled cysteine peptide fold change” value (10 µM) is -0.457 and the “probe-labelled cysteine peptide fold change” value (50 µM) was -1.29.
Taken in the same sequence, the figures for “PLA2G4C_Q9UP65_351_KTGICASK (UniProt Q9UP65)” were -0.289 and -1.38.
Turning to “POFUT1_Q9H488_249_NACAMLK (UniProt Q9H488)”, the “probe-labelled cysteine peptide fold change” value runs as follows: (10 µM) -0.308; (50 µM) -0.164.
Taken in the same sequence, the figures for “PPP6C_O00743_129_QITQVYGFYDECQTK (UniProt O00743)” were 0.0334 and 0.309.
Taken in the same sequence, the figures for “PCBP1_Q15365_158_AITIAGVPQSVTECVK (UniProt Q15365)” were 0.332 and -0.0314.
Taken in the same sequence, the figures for “PGK1_P00558_367+379_GCITIIGGGDTATCCAK (UniProt P00558)” were 0.296 and -0.173.
“PLEK_P08567_295_GCVVTSVESNSNGR (UniProt P08567)”: the “probe-labelled cysteine peptide fold change” value reads like this: (10 µM) -0.14; (50 µM) -0.138.
For the target “PPP4R2_Q9NY27_30_EVCPVLDQFLCHVAK (UniProt Q9NY27)”, the “probe-labelled cysteine peptide fold change” value is 0.0564 (10 µM) and -0.311 (50 µM).
Turning to “PIBF1_Q8WXW3_334_CAHEEDRLER (UniProt Q8WXW3)”, the “probe-labelled cysteine peptide fold change” value by setting is: (10 µM) 0.47; (50 µM) 1.41.
On to “PGK1_P00558_316_TGQATVASGIPAGWMGLDCGPESSK (UniProt P00558)”, for which the “probe-labelled cysteine peptide fold change” value was -0.217 (10 µM) and 0.0673 (50 µM).
As to “PCDH17_O14917_335_DLGPNPIPAHCK (UniProt O14917)”, the “probe-labelled cysteine peptide fold change” value reads like this: (10 µM) -0.0867; (50 µM) -0.403.
For the target “PITPNB_P48739_13_VVLPCSVQEYQVGQLYSVAEASK (UniProt P48739)”, the “probe-labelled cysteine peptide fold change” value by setting is: (10 µM) -0.0113; (50 µM) 0.103.
Taken in the same sequence, the figures for “PDIA3_P30101_85+92_VDCTANTNTCNK (UniProt P30101)” were -0.107 and -0.048.
Taken in the same sequence, the figures for “PPP4C_P60510_193_KQEVPHDGPMCDLLWSDPEDTTGWGVSPR (UniProt P60510)” were -0.0839 and -0.279.
In the same order, the values of “PHF5A_Q7RTV0_46_ICDECNYGSYQGR (UniProt Q7RTV0)” are -0.00469 and -0.327.
Turning to “PDCD6IP_Q8WUM4_691_CSDIVFAR (UniProt Q8WUM4)”, the “probe-labelled cysteine peptide fold change” value by setting is: (10 µM) -0.00307; (50 µM) -0.0695.
Taken in the same sequence, the figures for “POP1_Q99575_745_RSEVPCAPMPK (UniProt Q99575)” were -0.238 and -0.307.
In the same order, the values of “PEX6_Q13608_564_HLLLNEDPLNSCPPLMVVATTSR (UniProt Q13608)” are 0.0661 and 0.052.
For “PPM1E_Q8WY54_307_QEMFPHDPAEALCR (UniProt Q8WY54)”, the “probe-labelled cysteine peptide fold change” value is -0.144 (10 µM) and -0.28 (50 µM).
For the target “PDIA4_P13667_555+558_DVLIEFYAPWCGHCK<|>PDIA3_P30101_406+409_DVLIEFYAPWCGHCK (UniProt P30101+P13667)”, the “probe-labelled cysteine peptide fold change” value (10 µM) is -0.251 and the “probe-labelled cysteine peptide fold change” value (50 µM) is -1.15.
